High-throughput results as filed in PubChem.
Compounds with a hit are over-represented: about 21% of the library has one in this group of screens.
Shiga inhibitor: blocks Shiga toxin action in Vero cells; Vero cells, Shiga toxin protein synthesis inhibition reporter; inhibition, % at 38.7 µM; 290,000 compounds, 9.2% hits; AID 2315; in the data active = inhibition mostly above about 28%, no sharp cut-off; inactive = mostly below about 43%; also: 0% is about no effect
CHX counter: counter-screen hit for Shiga toxin inhibitors, cycloheximide; cell reporter, cycloheximide protein synthesis inhibition counterscreen; max response, %; 300,000 compounds, 12% hits; in the data active = max response mostly above about 13%, no sharp cut-off; inactive = mostly below about 14%; also: read at 38.3 µM for the half of the compounds with a filed dose; 0% is about no effect
Pf growth 96h: inhibits malaria parasite growth, 96 h. 320,000 compounds, 6.9% hits. Potency, µM (titrated, usually from 28.7 µM), for inactives: at the top dose activity change, negative = inhibition, hits mostly inhibitors. P. falciparum luciferase reporter growth, 96 h; also: potency is read from the fitted curve at half-maximal effect; % is scaled to controls: 0 for no effect and ±100 for the full control effect
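Luminescence readout: decreased luciferase signal marks inhibited growth of reporter-expressing P. falciparum in infected red cells (2% hematocrit, 0.05% parasitemia final), exposed to compound two generations (96 h, 37 C, 5% CO2).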
Pf growth 48h: P. falciparum growth inhibition at 48 hours (one generation); P. falciparum luciferase growth in erythrocytes, 48 h; 310,000 compounds, 5.9% hits; Potency, µM (titrated, usually from 28.7 µM), for inactives: top-dose activity change, negative = inhibition, most hits filed as inhibitors; also: potency is read from the fitted curve at half-maximal effect; % is scaled to controls: 0 for no effect and ±100 for the full control effect
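Read-out is firefly luciferase luminescence from an integrated reporter in P. falciparum, so falling signal marks reduced parasite growth. Infected erythrocytes were at 2% hematocrit and 0.1% parasitemia (final) in Albumax-supplemented RPMI 1640.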
The depositor's hits bear a star; ? = inconclusive; . = not tested or not shown; [ ] = another dose, or the depositor's remark. Unless noted, calls follow the shape of the dose curve; as a rule, active = well fitted inhibition curve with a large enough effect; inconclusive = small, poorly fitted or top-dose-only effect, or another doubt; inactive = no such curve, though single readings can be large or run the other way.

SMILES	Shiga inhibitor	CHX counter	Pf growth 96h	Pf growth 48h
COc1cc(NC(=O)COc2cc(O)c3c(c2)OC(C)(C)CC3=O)cc(OC)c1OC	-3	-3	4.1µM*	?
COc1cccc(NC(=O)CCC(=O)Nc2ccc3nc(N4CCOCC4)cc(C)c3c2)c1	81*	37*	16%	97%
COC(=O)CS(=O)(=O)c1cccc2cccnc12	-8	-4	?	15%
COc1ccc2c(c1)O[C@H](c1ccc3c(c1)OCO3)[C@@H](O)C2=O	58*	38*	?	-8%
COC(=O)/C(=C/c1c[nH]c2ccccc12)NC(C)=O	2	-2	?	35%
Cc1cc(OC(C)C(=O)N(Cc2ccco2)C2CCS(=O)(=O)C2)cc(C)c1Cl (configuration not stated)	1	-2	3%	-7%
CC(=O)Nc1ccc(C(=O)COC(=O)CCc2ccccc2)c(F)c1	.	.	?	-7%
CC(C)Cc1nnc(NC(=O)CCC(=O)NCc2ccccc2Cl)s1	9	-5	21%	-8%
COC(=O)[C@]1(CC(C)C)N[C@H](c2ccc(SC3CCCCC3)c(OC)c2)[C@@H]2C(=O)N(C)C(=O)[C@@H]21	.	.	8.3µM*	?
COc1cc(O)c(C(CC(=O)N2CCCC2)c2ccc3c(c2)OCO3)c(OC)c1 (configuration not stated)	-6	-4	?	?
O=C(NCC(Cl)c1ccc2ccccc2c1)c1c(F)cccc1F (configuration not stated)	9	33*	9%	-9%[0.00184 µM]
CCOCCCn1cc(C(=O)c2cc(Br)ccc2O)cc(C#N)c1=O	12	-1	?	5.2µM*
Cn1c(SCc2cccc(C#N)c2)nc2ccccc2c1=O	-2	-1	69%	10µM*
CC1=CC2=NC(=O)CC(C)(C(=O)N(CC(=O)NC3CCCC3)Cc3ccccc3)N2C=C1 (configuration not stated)	15	-1	5%	27%
COc1ccccc1N1CCN(C(=O)C(Cc2ccccc2)NC(=O)C2CCCCC2)CC1 (configuration not stated)	-7	-2	0%	10µM*
O=C(COc1ccc(Br)cc1)NCCNC(=O)c1ccncc1	11	1	0%	0%
NS(=O)(=O)c1cc(C(=O)N2CCNC(=O)C2)ccc1Cl	-9	9	-3%	4%
C=CCN1C(=O)/C(=C\c2ccc(OC(=O)c3ccco3)c(OC)c2)SC1=S	41	27*	?	-26%
CC(C)(C)c1ccc(/C=N/Nc2nncn2N)cc1	13	17*	91%	30%
Cc1cc(C)cc(Oc2nc(-c3ccccc3)cc(C)c2S(C)(=O)=O)c1	-17	1	?	.
Cc1ccccc1CC1SC(N=C(N)N)=NC1=O (configuration not stated)	.	-1	?	-7%
COc1cc(OC)cc(C(=O)NCC(=O)Nc2ccc(-c3ccccc3)cc2)c1	63*	20*	33%	50%
CCOC(=O)c1c(NC(=O)C(=O)N/N=C/c2ccccc2O)sc2c1CCCCC2	-7	-3	0.93µM*	0.66µM*
C/C(=N\NC(=O)Nc1ccccc1)c1ccc2ccccc2c1	-13	2	-7%	-10%
O=C(O)C(Cc1c[nH]c2ccccc12)NS(=O)(=O)c1ccc(Cl)c(C(F)(F)F)c1 (configuration not stated)	5	-1	?	-17%
SMILES	Shiga inhibitor	CHX counter	Pf growth 96h	Pf growth 48h
Cc1ccc(CNC(=O)C2CCCN(c3ncnc4c3nc3n4CCCCC3)C2)cc1 (configuration not stated)	2	0	?	-2%
O=C(O)c1nn(Cc2csc(-c3ccccc3)n2)c(=O)c2ccccc12	1	2	76%	-4%
O=C(C1=C[C@H](C2CCCCC2)C[C@H](OCc2ccc(CO)cc2)O1)N1CCN(Cc2ccc3c(c2)OCO3)CC1	-15	-1	10µM*	?
O=C(C1CCCN(S(=O)(=O)c2ccc(Br)cc2)C1)N1CCOCC1 (configuration not stated)	-11	-4	-24%	4%
CCOc1cccc(CN(C)CC2CCCN(CCc3ccc(Cl)cc3)C2)c1O (configuration not stated)	-8	2	1.5µM*	3.7µM*
CC(NC(=O)CC(c1ccccc1)c1cc(Cl)ccc1O)c1ccccc1 (configuration not stated)	-4	-5	-2%	?
Cc1ccnc(N2C(=O)c3ccccc3C2Nc2cccc(C)c2C)c1 (configuration not stated)	28*	15*	7%	?
CC1Oc2ccccc2C=C1/C=N/Nc1ccc(C(=O)O)cc1 (configuration not stated)	70*	33*	14%	-37%
O=C(Nc1ccc2c(c1)CCC2)c1ccc(F)cc1	0	30*	-51%	-20%
CCOC(=O)N1CCC(n2c(SCC(=O)NCCC3=CCCCC3)nc3ccccc3c2=O)CC1	-10	-3	?	9.3µM*
CC(CN1CCCCC1)OC(=O)/C=C/c1ccccc1 (configuration not stated)	32	8	?	36%
CN(C)c1nc(C=C(C#N)C#N)c(Cl)n1-c1ccc(F)cc1	6	24*	?	?
CC(C)c1onc(-c2c(Cl)cccc2Cl)c1COc1ccc(/C=C/c2cccc(C(=O)O)c2)c(Cl)c1	60*	36*	.	.
COc1ccc(S(=O)(=O)N2CCOCC2)cc1NC(=O)CCc1nc2ccccc2c(=O)[nH]1	15	-1	-2%	16%
OCC1(Cc2ccccc2C(F)(F)F)CCN(Cc2ccc3c(c2)CCO3)CC1	15	-2	?	12µM*
CCOc1ccccc1/C=C/c1onc(C)c1S(=O)(=O)N1CCC(C(=O)N(CC)CC)CC1	-7	8	12%	10µM*
Cc1ccc(C(=O)OC/C(O)=C(\C#N)c2nc3ccccc3[nH]2)cc1S(=O)(=O)N1CCOCC1	8	9	?	8%
Cc1cccc(N2C(=O)CC(N(C(=O)c3ccco3)c3cccc(C)c3)C2=O)c1 (configuration not stated)	-2	-5	.	-16%
O=C(Nc1cccc(F)c1)c1ccc(CSc2ccccc2)o1	95*	55*	102%	35%
Cc1sc(=NC(=O)c2ccco2)n(C)c1-c1ccc(Cl)cc1	47	3	10µM*	?
O=C(NCCCCc1ccccc1)c1ccccc1Cl	58*	24*	67%	49%
Cc1nn(-c2nc3ccccc3s2)c(C)c1Oc1ccccc1O	72*	32*	328%	177%
CCOc1ccccc1OCC(=O)Nc1ccc(N2CCOCC2)cc1N1CCOCC1	.	.	-29%	?
O=C(Nc1ccc2c(c1)ncn2-c1ccccc1)c1ccco1	45*	38*	3%	-16%
COc1ccc(CCNC(=O)Nc2ccc3c(c2)OCO3)cc1OC	11	6	?	-8%
SMILES	Shiga inhibitor	CHX counter	Pf growth 96h	Pf growth 48h
C=CCn1c(SCc2ccccc2F)nc2cc(C(=O)O)ccc2c1=O	9	5	9%	0%
COC(=O)c1ccc(-c2ccco2)n1Cc1nc(-c2ccc(OC)c(OC)c2)oc1C	13	6	.	13µM*
Cc1ccc2c(CN(C)Cc3ccc(Cl)cc3)cc(=O)oc2c1	21	-2	-11%	?
CCOC(=O)Nc1ccc2c(CN3CCN(S(=O)(=O)c4ccc(C(C)C)cc4)CC3)cc(=O)oc2c1	.	.	10µM*	?
Fc1cccc2sc(Nc3nc4cc5c(cc4s3)OCO5)nc12	116*	70*	117%	121%
Cc1cc(C)n(C(=O)c2ccc([N+](=O)[O-])cc2Cl)n1	.	4	42%	-3%
